# Screens as filed in PubChem BioAssay.
# KB-3-1 tox: KB-3-1 parental cell cytotoxicity; KB-3-1 viability, CellTiter-Glo ATP luminescence, 72 h; Potency, µM (titrated, usually from 46.1 µM), hits mostly cytotoxic; 400,000 compounds, 1.4% hits; AID 1347075; note: % is set by controls: 0 for no effect and ±100 for the full control effect; nearly all actives have a fitted effect of over 60% in size
#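 Cytotoxicity measured as CellTiter-Glo luminescence after 72 h at 37 C. Compound titrations were pinned onto drug-naive KB-3-1 parental adenocarcinoma cells grown in DMEM with 10% FBS, and normalized data fitted to concentration-response curves.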
# HT1080-NT tox: kills 2HG-producing HT-1080-NT fibrosarcoma cells; HT-1080-NT fibrosarcoma viability, CellTiter-Glo ATP luminescence, 48 h; Potency, µM (highest dose often 46.1 µM), for inactives: at the highest dose activity, negative = less viability, actives largely listed as cytotoxic; 360,000 compounds, 1.6% hits;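 note: NT is the 2HG producing partner of a matched IDH1 knockdown line; 0% = DMSO-treated cells and -100% = media-only wells without cells; nearly all actives have a fitted effect of over 55% in size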
#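 Toxicity toward the 2HG-producing NT line was scored as %Activity, normalised to DMSO and no-cell wells, from CellTiter-Glo luminescence after 48 hours' treatment.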
# ATXN viability: viability counter-screen for ATXN expression inhibitors; S2 cells (HEK-293 line with an ATXN2-luciferase reporter) viability, CellTiter-Fluor protease fluorescence, 24 h; Potency, µM (highest dose often 56.7 µM), most hits filed as cytotoxic; 400,000 compounds, 0.49% hits; AID 651635; note: nearly all actives have a fitted effect of over 40% in size
# ATXN2 expr inh: reduces ATXN2 reporter expression in HEK-293 cells; HEK-293 ATXN2-luciferase reporter, luminescence, 24 h; Potency, µM (highest dose often 57 µM), inactives show top-dose activity change, negative = inhibition, hits mostly inhibitors; 360,000 compounds, 0.72% hits; note: % is set by controls: 0 for no effect and ±100 for the full control effect; nearly all actives have a fitted effect of over 55% in size
#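 qHTS (up to 57 uM final) was run with 24 h compound exposure of reporter cells at 37 °C. Each well was multiplexed: SteadyGlo luminescence measured ATXN2-luciferase expression after a fluorogenic Gly-Phe-AFC viability readout (25 uM final).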
# HT1080 IDH1KD tx: HT-1080 IDH1 knockdown cell toxicity (counter line) | 360,000 compounds, 2% hits | Potency, µM (doses to about 46.1 µM), inactives show top-dose activity, negative = toxicity, actives largely listed as cytotoxic | HT-1080 IDH1 knockdown viability, ATP luminescence, 48 h;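 note: 0% = DMSO wells and -100% = cell-free medium wells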
#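 IDH1KD HT-1080 cells, 750/well, RPMI + 5% FBS; compound pinned after 2 h settling; 48 h, 37 °C; CellTiter-Glo luminescence; % activity normalised to DMSO and no-cell wells; curves fitted, classed by r2 and efficacy.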
# KB-V1 cytotox: kills drug-selected multidrug resistant KB-V1 cells; KB-V1 MDR cells viability, CellTiter-Glo, 72 h; Potency, µM (top dose mostly 46.1 µM), actives largely listed as cytotoxic; 400,000 compounds, 3.4% hits; AID 1347076; note: % is set by controls: 0 for no effect and ±100 for the full control effect; nearly all actives have a fitted effect of over 60% in size
#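 qHTS viability screen in drug-selected KB-V1 MDR cells: 72 h compound treatment at 37 degrees C, ATP luminescence end point.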
# * marks the source's active call; other numbers are inactive results; i = inactive; ? = inconclusive; . = no result given; [ ] = remark or other dose. The list is not random: actives were taken first. Their share in the collection is about 6.2%. Calls come from the whole dose curve; as a rule, active = well fitted curve in the direction sought with a large enough effect; inconclusive = small, poorly fitted or top-dose-only effect, or another doubt; inactive = no such curve, though single readings can be large; an effect the other way counts as inactive or inconclusive. Potency is the fitted concentration of half-maximal effect.
SMILES,KB-3-1 tox,HT1080-NT tox,ATXN viability,ATXN2 expr inh,HT1080 IDH1KD tx,KB-V1 cytotox
CN(C)C(=O)Oc1ccnc2cc(Cl)ccc12,i,-1%,i,-5%,10%,i
CCc1nc2ccc(C(=O)N3CCN(C(=O)c4ccco4)CC3)cn2c1N(C)Cc1ccc(OC)cc1,i,?,i,8%,2%,i
Cc1cc(=O)oc2c1c(C)nn2-c1nn[nH]n1,i,5%,?,1%,7%,i
CC(=O)OC(C)(C)/C=C/C(=O)C(C)(O)C1C(O)CC2(C)C3CC=C4C(CC(O)C(=O)C4(C)C)C3(C)C(=O)CC12C (stereo not drawn),0.16µM*,0.12µM*,.,?,0.046µM*,0.46µM*
COC(=O)C1=C(c2cc3ccccc3o2)C[C@@H]2CC[C@H]1N2C(=O)N1CCCCC1,5.8µM*,?,?,-30%,10µM*,?
Cc1cc(Cl)ccc1C(=O)C1CCCN(Cc2ccon2)C1 (stereo not drawn),i,0%,i,-16%,1%,16µM*
CN[C@@H]1Cc2cccc3[nH]c(=O)n(c23)C1,.,.,.,-3%,.,.
CC(C)[C@]12O[C@@H]1[C@@H]1O[C@]13[C@]1(O[C@H]1C[C@@H]1C4=C(CC[C@@]13C)C(=O)OC4)[C@H]2O,.,.,.,0.12µM*,.,.
C=CCn1c(O)c(C(CC)=Nc2ccc(N(CC)CC)cc2)c(=O)[nH]c1=O,23µM*,2%,i,1%,-2%,15µM*
S=c1[nH]nc(C2CC2)n1Cc1ccco1,i,?,i,-9%,-20%,i
CCCc1cc(-c2n[nH]c(C(=O)OCC)c2-c2cscn2)c(O)cc1O,i,1%,i,-1%,?,i
C[n+]1c(-c2ccccc2)sc2ccccc21,i,-1%,?,.,-2%,i
O=Nc1c(-c2ccccc2)n(O)[n+]([O-])c1-c1ccccc1,i,9%,?,.,8%,i
CCCOc1ccc(C(=O)NC(=S)N2C[C@H]3C[C@H](C2)c2cccc(=O)n2C3)cc1,i,2%,i,16%,-1%,i
CC(=O)C1CCC2(O)C3CCC4=CC(=O)CCC4(C)C3CCC12C (stereo not drawn),i,11%,i,9%,1%,?
CCCCCCC(=O)c1c(O)n(-c2ccccc2OC)c(=O)[nH]c1=O (tested in a mixture with another compound),i,6%,i,-24%,16%,?
Cc1ccc(Cn2cccc(C(=O)Nc3nnc(C)s3)c2=O)cc1,?,.,i,2%,.,i
COc1ccccc1CNc1nc(NCc2ccccc2SC)c2sccc2n1,?,?,?,?,18µM*,?
CCCCn1c(O)c(C(C)=NCc2ccc3c(c2)OCO3)c(=O)[nH]c1=O,i,-2%,i,-22%,-1%,?
CSc1ncc(C(=O)Nc2ccc(Cl)cc2C(=O)c2ccccc2)c(C)n1,i,.,i,1%,.,i
CCC(C)C1NC(=O)C(NC(=O)C(CC(C)C)N(C)C(=O)C2CCCN2C(=O)C(C)O)C(C)OC(=O)C(Cc2ccc(OC)cc2)N(C)C(=O)C2CCCN2C(=O)C(CC(C)C)NC(=O)[C@H](C)C(=O)[C@H](C(C)C)OC(=O)CC1O (stereo partly drawn),0.16µM*,0.23µM*,0.013µM*,?,0.013µM*,8.2µM*
C[C@@H]1CN([C@H](C)CO)S(=O)(=O)c2ccc(C#Cc3cccc(F)c3)cc2O[C@@H]1CN(C)C(=O)CN1CCOCC1,i,-8%,20µM*,?,-14%,i
COP(=O)(OC)[C@@H](O)C(Cl)(Cl)Cl,.,.,i,.,.,.
CCN(CC)C(=O)Cn1cc(S(=O)(=O)CC(=O)NCc2ccc(C)cc2)c2ccccc21,i,16%,?,-1%,12%,i
CC(=O)C1C(N2CC2)CC2C3CC=C4CC(O)CCC4(C)C3CCC21C (stereo not drawn),?,-25%,14µM*,0%,-6%,?
CC12CCC3c4ccc(OC(=O)N(CCCl)CCCl)cc4CCC3C1CCC2O (stereo not drawn),?,?,?,-31%,?,5.8µM*
